Records with an inconclusive call do not appear. Where a call stands in place of a potency, no number is given. Activity calls are given as the source filed them. The call rests on the fitted dose curve; in most records, active means well fitted inhibition curve with a large enough effect; inconclusive means small, poorly fitted or top-dose-only effect; inactive means flat fitted curve, though single readings scatter.
How the values were obtained:
Assay in all cases: qHTS profiling for inhibitors of Plasmodium falciparum proliferation (AID 504749); further: nearly all actives have a fitted effect of over 60% in size
Details in all cases: P. falciparum in erythrocytes, SYBR Green DNA, 72 h; series mostly up to 28.7 µM
3D7 = system: 3D7
Procedure, shortened: (§1)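 Fluorescence of SYBR Green-bound parasite DNA, read at 485/535 nm, served as the growth measure. Infected erythrocytes were cultured with compound 72 h; artemisinin (0.29 uM) and DMSO wells defined the normalization range.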

CP185 = system: CP185
Procedure, shortened: as §1

CP201 = system: CP201
Procedure, shortened: as §1

CP238 = system: CP238
Procedure, shortened: as §1

CP250 = system: CP250
Procedure, shortened: as §1

CP262 = system: CP262
Procedure, shortened: as §1

CP265 = system: CP265
Procedure, shortened: as §1

CP268 = system: CP268
Procedure, shortened: as §1

CP325 = system: CP325
Procedure, shortened: as §1

CP329 = system: CP329
Procedure, shortened: as §1

CP335 = system: CP335
Procedure, shortened: as §1

DIV30 = system: DIV30
Procedure, shortened: as §1

Dd2 = system: Dd2
Procedure, shortened: as §1

ECU = system: ECU
Procedure, shortened: as §1

FAB9 = system: FAB9
Procedure, shortened: as §1

GB4 = system: GB4
Procedure, shortened: as §1

HB3 = system: HB3
Procedure, shortened: as §1

P94_40 = system: P94_40
Procedure, shortened: as §1

PAD = system: PAD
Procedure, shortened: as §1

SC27B = system: SC27B
Procedure, shortened: as §1
Potency means the concentration at half of the fitted maximal effect.

SMILES | Potency (3D7) | Potency (CP185) | Potency (CP201) | Potency (CP238) | Potency (CP250) | Potency (CP262) | Potency (CP265) | Potency (CP268) | Potency (CP325) | Potency (CP329) | Potency (CP335) | Potency (DIV30) | Potency (Dd2) | Potency (ECU) | Potency (FAB9) | Potency (GB4) | Potency (HB3) | Potency (P94_40) | Potency (PAD) | Potency (SC27B)
C[C@@]12C(=O)OC(=O)[C@]1(C)[C@H]1CC[C@@H]2O1 | 3.16 µM (active) | 2.51 µM (active) | 3.61 µM (active) | 2.51 µM (active) | 3.16 µM (active) | 3.61 µM (active) | 3.55 µM (active) | 2.87 µM (active) | 3.61 µM (active) | 2.56 µM (active) | 2.56 µM (active) | 5.73 µM (active) | 4.47 µM (active) | 3.55 µM (active) | inactive | 4.05 µM (active) | 3.55 µM (active) | 2.51 µM (active) | 3.98 µM (active) | 2.82 µM (active)
C=C1CCC2[C@](C)(CO)C(O)CC[C@]2(C)C1C/C=C1/C(=O)OCC1O (stereo not given in full) | inactive | inactive | inactive | inactive | 12.6 µM (active) | inactive | inactive | inactive | inactive | inactive | inactive | inactive | inactive | inactive | inactive | inactive | inactive | inactive | inactive | inactive
